# Hits are enriched below; roughly 19% of the tested compounds scored in any of these assays.
# DT40 TDP1 CPT = qHTS for Inhibitors of human tyrosyl-DNA phosphodiesterase 1 (TDP1): qHTS in cells in presence of CPT; chicken DT40 Tdp1-/-;hTDP1 cells + 20 nM CPT, ATP luminescence, 48 h; Potency, µM (doses to about 46.2 µM), without a hit: at the highest dose activity change, negative = growth inhibition, most hits filed as inhibitors; hit rate 12% among 420,000; AID 686979, 2013; note: potency is the fitted concentration of half-maximal effect; % is set by controls: 0 for no effect and ±100 for the full control effect; nearly all actives have a fitted effect of over 55% in size
#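 Chicken DT40 Tdp1-/- cells complemented with human TDP1, 400 cells/well, exposed to compounds plus 20 nM camptothecin for at least 48 h at 37 C; viability read as ATP content by CellTiter-Glo luminescence.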
# TGFb inhibitor = qHTS for Inhibitors of TGF-b; HepG2 CAGA-GFP TGF-b/SMAD3 reporter, GFP fluorescence, 18 h; TGF-beta stimulated, 500 pg/mL final; hit rate 1.2% among 410,000; AID 588855, 2011; Potency, µM (doses to about 46.1 µM), for inactives: at the highest dose activity, negative = inhibition, hits mostly inhibitors; note: potency is the fitted concentration of half-maximal effect; % is set by controls: 0 for no effect and ±100 for the full control effect; nearly all actives have a fitted effect of over 65% in size
#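 Per well, imaged GFP fluorescence of HEPG2 CAGA-GFP cells gives the signal; cells get compound, then TGF-beta (500 pg/mL final), 18 h at 37 degrees C; %Activity versus -TGF-beta and +DMSO controls.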
# IL1B secr inh = qHTS for Inhibitors of Inflammasome Signaling: IL-1-beta AlphaLISA Primary Screen | THP-1 LPS/ATP IL-1B secretion, AlphaLISA, 16 h; active compounds read low | activity change, % at 57.5 µM | hit rate 4.7% among 360,000 | AID 743279, 2014; in the data active = activity change below about -50%; inconclusive = mostly about -30% to -49%; note: % is set by controls: 0 for no effect and ±100 for the full control effect
#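 THP-1 cells pretreated 1 hr with compounds (up to 57.5 uM final), then stimulated with LPS (250 ng/mL final) plus ATP (1.25 mM final); secreted IL-1B measured by AlphaLISA after 16 hr, decreased signal indicating inhibition.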
# S-ASM inh = Inhibitors of Secretory Acid Sphingomyelinase (S-ASM): qHTS | Potency, µM (top dose mostly 57.5 µM), without a hit: at the top dose activity change, negative = inhibition, hits mostly inhibitors | hit rate 0.006% among 340,000 | Sphingomyelin phosphodiesterase (Homo sapiens), P17405 | placental ASM, HMU-PC fluorogenic substrate, 60 min; note: potency is the fitted concentration of half-maximal effect
# Target sequence (P17405 47-631 limits assumed): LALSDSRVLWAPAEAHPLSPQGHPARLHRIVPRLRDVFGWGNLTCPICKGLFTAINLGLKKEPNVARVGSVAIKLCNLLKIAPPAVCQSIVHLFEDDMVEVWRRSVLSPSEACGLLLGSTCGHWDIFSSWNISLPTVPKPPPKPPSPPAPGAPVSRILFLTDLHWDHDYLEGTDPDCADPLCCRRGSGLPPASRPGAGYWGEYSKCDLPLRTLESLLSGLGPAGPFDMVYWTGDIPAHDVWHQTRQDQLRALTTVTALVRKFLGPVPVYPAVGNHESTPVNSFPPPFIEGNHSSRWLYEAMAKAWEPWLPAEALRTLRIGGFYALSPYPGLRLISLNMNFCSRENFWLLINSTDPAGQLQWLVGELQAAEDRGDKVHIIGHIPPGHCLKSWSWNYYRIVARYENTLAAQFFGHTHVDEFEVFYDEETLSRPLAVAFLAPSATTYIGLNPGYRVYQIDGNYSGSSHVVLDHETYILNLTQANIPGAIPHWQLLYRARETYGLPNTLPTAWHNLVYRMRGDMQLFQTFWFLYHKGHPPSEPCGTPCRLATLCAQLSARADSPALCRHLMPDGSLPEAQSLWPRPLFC
#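 qHTS format. ASM enzyme prepared from human placenta hydrolyses the fluorogenic substrate HMU-PC0 (9 uM final) over 60 min at 37 °C after a 10 min compound preincubation.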
# HepG2 viability = qHTS for Inhibitors of TGF-b: Cytotox Counterscreen. HepG2 CAGA-GFP viability, ATP luminescence, 18 h. Potency, µM (highest dose often 46.1 µM), for inactives: top-dose activity change, negative = cytotoxicity, most hits filed as cytotoxic. hit rate 0.76% among 410,000. AID 588856, 2011; note: potency is the fitted concentration of half-maximal effect
#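 HepG2 CAGA-GFP cells (1000/well, DMEM with 1% FBS) received compound, then TGF-beta at 500 pg/mL final, and were incubated 18 hours at 37 degrees C. Viability was read by CellTiter-Glo luminescence. Media-only wells were set as complete cell-killing and DMSO as no toxicity.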
# TDP1 cell noCPT = qHTS for Inhibitors of human tyrosyl-DNA phosphodiesterase 1 (TDP1): qHTS in cells in absence of CPT; hit rate 15% among 420,000; Potency, µM (titrated, usually from 46.2 µM), for inactives: at the highest dose activity change, negative = growth inhibition, most hits filed as inhibitors; DT40 Tdp1-/- hTDP1 cells, no CPT, ATP luminescence, 48 h; note: potency is the fitted concentration of half-maximal effect; % is set by controls: 0 for no effect and ±100 for the full control effect; nearly all actives have a fitted effect of over 55% in size
#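 Growth kinetics read by CellTiter-Glo luminescence after ≥48 hr at 37 °C. Cells: DT40 Tdp1-/- stably carrying human TDP1, 400 per well, compound exposure in the absence of CPT (DMSO vehicle).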
# Numbers without * were called inactive; u = inconclusive; x = no result given; [ ] = dose if it differs, or a comment. Unless noted, calls come from the whole dose curve; as a rule, active = well fitted curve in the direction sought with a large enough effect; inconclusive = small, poorly fitted or top-dose-only effect, or another doubt; inactive = no such curve, though single readings can be large; an effect the other way counts as inactive or inconclusive.
SMILES,DT40 TDP1 CPT,TGFb inhibitor,IL1B secr inh,S-ASM inh,HepG2 viability,TDP1 cell noCPT
COC(=O)c1c(NC(=O)CN2CCC3(O)CCCCC3C2c2cc(OC)ccc2OC)sc(C)c1C (stereo not drawn),13µM*,-50%,-1,-10%,-53%,10µM*
CCOc1ccc(NC(=O)c2oc3ccccc3c2NC(=O)C(C)(C)C)cc1,u,-33%,x,x,-4%,18µM*
CCN(CC)CC(=O)Nc1sc2c(c1C(=O)c1ccccc1OC)CCC2,16µM*,u,-53*,-2%,-22%,15µM*
CN(CCc1cn[nH]c1)Cc1nc(Cc2ccccc2)no1,14%,2%,-54*,1%,1%,9%
CC(=O)c1ccc2c(c1)OCCOCCOCCO2,-5%,14%,6,1%,-5%,-9%
Cc1cc(OCC(=O)Nc2ccc(N3CCN(C(=O)c4ccco4)CC3)cc2)cc(C)c1Cl,9.2µM*,u,-4,-1%,-6%,10µM*
Cn1cccc1C(=O)N1CCC2(CC1)CCN(c1cccc(-c3ccccc3)c1)CC2,16µM*,x,x,x,x,u
CCc1ccc(C(=O)c2cn(Cc3ccc(F)cc3)c3cc(OC)c(OC)cc3c2=O)cc1,5.8µM*,u,x,x,-13%,6.5µM*
c1ccc(N2CCN(c3ccc4nncn4n3)CC2)nc1,-13%,-14%,-30,2%,-14%,-4%
COc1cc2c(cc1OC)CN(c1nc(CN3CCOCC3)nc3sc4c(c13)CCC(C)C4)CC2 (stereo not drawn),12µM*,u,-68*,-20%,-30%,15µM*
O=C(NCc1ccccc1)c1cccn1-c1nnc(N2CCCCC2)s1,u,-5%,x,x,-20%,u
O=C(CCl)NC1CCCc2ccccc21 (stereo not drawn),15µM*,1%,-98*,2%,1%,18µM*
COc1ccc(-c2ccc3c(c2)[C@@H]2C[C@H](N(C)C(=O)C(C)(C)C)[C@H]([C@H](C)O)C(=O)N2CC3)cc1,u,-17%,-8,-3%,-9%,u
CCOc1ccc(CCN2C(=S)N([C@@H](CC(C)C)CN3CCCC3CN3C(=S)NC[C@@H]3Cc3ccccc3)C[C@@H]2CC(C)C)cc1 (stereo partly drawn),u,x,78,x,x,16µM*
Cc1cc(C(=O)N/N=C/C=C/c2ccccc2[N+](=O)[O-])c(C)o1,-5%,14%,-24,-6%,9%,-29%
COc1ccc(-n2c(SCC(=O)NCc3ccccc3)nc3c([nH]c4ccccc43)c2=O)cc1,18µM*,5%,x,x,-32%,u
CN(C)c1ccc(-c2nc(-c3ccccn3)no2)cc1[N+](=O)[O-],-29%,-20%,x,x,-24%,18µM*
O=C(CC(=O)c1ccccc1)Nc1ccccn1,29%,1%,5,-1%,-10%,2%
CCOc1ccc2nc(N3CCCC(C(=O)Nc4ccc(CC)cc4)C3)sc2c1 (stereo not drawn),16µM*,-18%,x,x,1%,10µM*
CSCCC(NC(=O)c1ccccc1Br)C(=O)N1CCN(C/C=C/c2ccccc2)CC1 (stereo not drawn),2.6µM*,u,-12,4%,-20%,u
O=C1C(=NO)CCc2ccccc21,21µM*,u,-78*,4%,-90%,21µM*
O=C(O)c1cc([N+](=O)[O-])ccc1Nc1ccccc1,-1%,-11%,19,4%,1%,-3%
CCN1CCN(c2ccc(NC(=O)CCc3c(C)nc4c(-c5ccccc5)c(C)nn4c3C)cc2)CC1,u,u,-62*,-4%,-15%,16µM*
CCOc1cccc(C(=O)Nc2ccncc2)c1,23µM*,-9%,14,2%,-24%,u
Oc1ccccc1N=Cc1sc2ccccc2c1Cl,u,u,10,-2%,-3%,18µM*
SMILES,DT40 TDP1 CPT,TGFb inhibitor,IL1B secr inh,S-ASM inh,HepG2 viability,TDP1 cell noCPT
COc1ccc(-n2ccnc2SCC(=O)Nc2ccc(F)cc2F)cc1,u,4%,x,x,-25%,-27%
Cc1ccc(NCCN(C)C)c2c(=O)c3cc(O)ccc3sc12,0.15µM*,u,-102*,u,-114%,0.18µM*
O=C(c1cnsn1)N1CCC(CO)(Cc2cccc(F)c2)CC1,4%,-7%,-10,-1%,-30%,-24%
COc1cc2c(cc1Cl)C(=O)C(F)(c1ccccc1)C(=O)N2 (stereo not drawn),u,u,-15,-12%,-30%,u
c1cncc(OC2CCN(Cc3ccc4c(c3)CN(Cc3nc5ccccc5s3)CCO4)CC2)c1,5%[9.04 µM],x,x,x,x,-13%
Cn1c(CC(=O)NNC(=O)c2cncc(Br)c2)nc2ccccc21,-10%,2%,21,0%,1%,6%
CC(=O)NC(CCS(C)(=O)=O)C(=O)Nc1cccc(Cl)c1Cl (stereo not drawn),21%,-7%,3,-4%,-5%,1%
CC(=O)CSc1ccc(-c2nc3cc(C)c(C)cc3[nH]2)cn1,u,u,-82*,-4%,-22%,u
O=C(CNCC1CCCCC1)Nc1ccc(OC(F)(F)F)cc1,-15%,16µM*,-101*,2%,-89%,-10%
C=C(C)[C@@H]1CC=C(CN2CCC(N3CCC(C(=O)N4CCCC4)CC3)CC2)CC1,21µM*,21%,-62*,0%,0%,21µM*
O=C(COc1ccc2cc(Br)ccc2c1Br)N1CCOCC1,-53%,0%,-77*,-4%,-18%,u
COc1ccc(NS(=O)(=O)c2cccc(C(=O)N/N=C(\C)c3cccnc3)c2)cc1,-17%,u,17,-1%,-4%,-8%
COc1ccc(CN(CCC(c2ccco2)C(C)C)C(C)=O)cc1OC (stereo not drawn),u,-23%,-13,0%,-33%,u
